Results from PubChem BioAssay AID1159580 (chemical genetic matrix, 2015).
Hit rate of the full screen: of about 5,500 compounds, about 2,000 (36%) were called active. Roughly 18% stayed inconclusive and do not appear here. Rule as the data show it: active = normalized growth mostly below about 0.91 (no sharp cut-off); inconclusive = no clear call, values can overlap the other calls; inactive = mostly above about 0.92. The list shows a part of the results.

Assay: chemical genetic growth profiling, strain panel (AID 1159580);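 also: tested at 20 µM; growth read once vehicle control cultures reached saturation at 30 °C; 1 = growth at the plate median or of vehicle wells; lower values mean less growth of the strain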
Conditions: S. cerevisiae deletion strains, growth OD

Measured: normalized growth

CNCC[C@@H](Oc1ccc(C(F)(F)F)cc1)c1ccccc1
inactive: locus YAL040C, strain CLN3, stronger effect = lower value 1.04 | locus YCL061C, strain MRC1 (second series), stronger effect = lower value 0.977 | locus YDR150W, strain NUM1, stronger effect = lower value 0.998 | locus YDR363W, strain ESC2, stronger effect = lower value 0.943 | locus YER002W, strain NOP16, stronger effect = lower value 0.993 | locus YGR078C, strain PAC10, stronger effect = lower value 1.01 | locus YJR075W, strain HOC1, stronger effect = lower value 0.982 | locus YMR307W, strain GAS1, stronger effect = lower value 0.999 | locus YNL128W, strain TEP1, stronger effect = lower value 1.03 | locus YNL153C, strain GIM3, stronger effect = lower value 1.01 | locus YNL175C, strain NOP13, stronger effect = lower value 1.04 | locus YNL197C, strain WHI3, stronger effect = lower value 1.01 | locus YNL224C, strain SQS1, stronger effect = lower value 1.02 | locus YNL322C, strain KRE1, stronger effect = lower value 0.963 | locus YOR083W, strain WHI5 (second series), stronger effect = lower value 1.01 | locus YPL055C, strain LGE1, stronger effect = lower value 0.975 | locus YPL241C, strain CIN2, stronger effect = lower value 0.978
